BoNT-A LC inh2 – BoNT A light chain protease inhibition; multiplex microsphere protease substrate cleavage, flow cytometry; inhibition, % at 10 µM; actives 0.17% (n = 360,000); AID 588499
Autofluor counter – compound fluorescence in toxin protease inhibitor counterscreen | AID 624483 | fluorescence intensity (no concentration beside the values) | compound autofluorescence counterscreen, microsphere flow cytometry; stronger effect = higher value | actives 3.1% (n = 360,000); in the data active = fluorescence intensity above about 16000; inconclusive = no clear call, values can overlap the other calls
BoNT F protease – blocks Botulinum neurotoxin F light chain protease; Multiplex microsphere protease cleavage assay, flow cytometry; inhibition, % at 10 µM; actives 0.22% (n = 360,000); AID 588497; in the data active = inhibition above about 35%, passing the limit was not always enough; inconclusive = no clear call, values can overlap the other calls
MazEF act – MazEF (E. coli) toxin RNase activation; P0AE70; actives 0.32% (n = 350,000); activation, % at 20 µM; FAM/BHQ RNA-DNA oligo cleavage fluorescence, 5 h; in the data active = activation above about 50%
Anthrax LF inh2 – inhibitors of Bacillus anthracis lethal factor protease; P15917; multiplex microsphere protease cleavage assay, LF; inhibition, % at 10 µM; actives 0.12% (n = 360,000)
Target sequence (P15917 whole entry, looked up): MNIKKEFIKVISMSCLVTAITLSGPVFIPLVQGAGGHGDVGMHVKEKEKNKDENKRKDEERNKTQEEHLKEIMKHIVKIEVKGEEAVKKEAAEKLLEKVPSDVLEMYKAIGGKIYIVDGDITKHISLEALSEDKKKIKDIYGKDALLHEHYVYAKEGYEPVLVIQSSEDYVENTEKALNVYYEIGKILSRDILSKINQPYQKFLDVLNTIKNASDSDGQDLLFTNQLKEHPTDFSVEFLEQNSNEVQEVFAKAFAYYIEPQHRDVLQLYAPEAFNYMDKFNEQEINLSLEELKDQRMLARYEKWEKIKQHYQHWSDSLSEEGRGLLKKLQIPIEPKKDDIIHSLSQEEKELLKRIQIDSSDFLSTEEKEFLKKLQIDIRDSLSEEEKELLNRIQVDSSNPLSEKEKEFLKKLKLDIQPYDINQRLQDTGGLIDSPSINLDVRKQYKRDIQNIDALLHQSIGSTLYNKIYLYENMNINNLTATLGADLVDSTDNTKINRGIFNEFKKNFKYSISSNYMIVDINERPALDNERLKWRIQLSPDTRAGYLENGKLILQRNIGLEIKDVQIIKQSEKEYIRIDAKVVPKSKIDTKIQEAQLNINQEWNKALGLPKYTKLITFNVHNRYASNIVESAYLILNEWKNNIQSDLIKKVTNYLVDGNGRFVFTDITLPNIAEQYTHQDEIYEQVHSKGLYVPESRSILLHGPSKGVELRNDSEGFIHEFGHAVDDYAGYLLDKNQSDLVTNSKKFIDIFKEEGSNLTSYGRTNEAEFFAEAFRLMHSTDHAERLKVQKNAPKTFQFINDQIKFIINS
A number is an active result; . = inactive; ? = inconclusive; / = not tested or not shown; + = active, no number. Rows were chosen to be rich in hits. Some 3.6% of all compounds tested hit in one or more screens of this group. Cut-off read from the data, not from the text of the source, unless noted: active = inhibition above about 30%; inconclusive = no clear call, values can overlap the other calls; inactive = below that.

SMILES | BoNT-A LC inh2 | Autofluor counter | BoNT F protease | MazEF act | Anthrax LF inh2
Cc1cccc(NC(=O)CNC(=O)[C@H]2O[C@@H](n3ccc(=O)[nH]c3=O)[C@H](O)[C@@H]2O)c1C | . | . | . | / | .
COc1ccccc1NC(=O)c1ccc(-n2cccn2)nc1 | . | 22967 | . | . | .
COc1ccc(CNC2=CC(=O)CC(C)(C)C2)cc1 | . | 24712 | . | . | .
Cn1nc(C(=O)NC2CCCCC2)c2ccccc2c1=O | ? | 21828 | . | . | .
Cc1ccc(O)c(NC(=O)CCC2CCCCC2)c1 | . | . | . | . | .
CCN(Cc1ccccc1)C(=O)Cn1cnc2c1c(=O)n(C)c(=O)n2C | ? | 20794 | . | . | .
CC(NC(=O)c1cccs1)c1ccc2c(c1)OCO2 (stereo not given) | . | 20040 | . | . | .
CC1CCCN(c2c([N+](=O)[O-])c(=O)oc3ccccc23)C1 (stereo not given) | ? | 23803 | . | . | .
Cc1cccc(S(=O)(=O)Nc2cc(Cl)ccc2N2CCOCC2)c1 | . | . | . | . | .
CCCCCn1c(SCC(=O)OCC)nc2cc(C(=O)NCc3ccco3)ccc2c1=O | . | 21498 | . | . | .
CCN(C[C@H]1N[C@@](C)(C(=O)OC)[C@H]2C(=O)N(Cc3ccccc3)C(=O)[C@@H]12)C(=O)Nc1ccc(F)cc1 | . | . | . | . | .
O=C(Cn1cnc2c(nnn2Cc2ccc(F)cc2)c1=O)NC1CCCC1 | . | 22114 | . | . | .
CCOC(=O)c1ccc(N=Cc2c(O)n(-c3ccccc3F)c(=S)[nH]c2=O)cc1 | . | . | . | . | .
COc1cccc(CNC(=O)c2cc3c(c(-c4cccc(-c5cccc(C#N)c5)c4)n2)[C@H](CCO)N(S(=O)C(C)(C)C)C3)c1 (stereo not given in full) | . | . | . | / | .
C=C(C)Cn1c2ccc(NC(=O)NCCc3cccs3)cc2c(=O)n1C | . | . | . | / | .
COc1cccc(CNC(=O)C2CCN(Cc3cnn(-c4ccccc4)c3-n3cccc3)CC2)c1 | . | . | . | . | .
CC1CSc2ccccc2NC1=S (stereo not given) | . | 16476 | . | . | .
OC(CNCC1CCCO1)COc1ccc(OCC(O)CNCC2CCCO2)cc1 (stereo not given) | . | . | . | 160.2 | .
Cc1cc(C)nc(SCC(=O)Nc2ccc(S(=O)(=O)N3CCCCC3)cc2)n1 | . | 16364 | . | . | .
CSc1ccccc1NC(=O)Nc1ccccc1 | ? | 25193 | . | . | .
N#CC1(NC(=O)CSc2nnc(-c3ccccc3F)o2)CCCCC1 | . | . | . | . | .
COc1ccc(NCC(=O)NN=C2CCS(=O)(=O)c3ccc(F)cc32)cc1 | . | . | . | . | .
CCCn1[nH]cc(SC)c(=O)c1=O | ? | 16432 | . | . | .
Cc1ccc(C(=O)OCC(=O)N(C)c2ccccc2)c(C)c1 | . | . | . | . | .
CC(C)Nc1ncnc2c1ncn2[C@H]1CN(Cc2cccnc2)C[C@@H](CO)O1 | . | . | . | / | .
SMILES | BoNT-A LC inh2 | Autofluor counter | BoNT F protease | MazEF act | Anthrax LF inh2
CCOc1ccc(OCC(=O)OCC(=O)N(CC(C)C)c2c(N)n(Cc3ccccc3)c(=O)[nH]c2=O)cc1 | . | . | . | . | .
CCCN1CCCc2cc(CN(CCCN3CCOCC3)C(=O)Nc3ccc(OCC)cc3)ccc21 | . | 22682 | . | . | .
O=C(O)CSc1nnc(-c2ccncc2)n1C1CCCCC1 | ? | 19539 | . | . | .
CCNc1nc(NC(C)C)nc(NS(=O)(=O)c2ccc(Cl)cc2)n1 | . | 22725 | . | . | .
CC1(C)Cc2noc(N)c2C(C)(C)N1OC(=O)c1ccccc1 | . | . | . | . | .
CCOC(=O)N1CCN(C(=O)c2cc(C)c3c(C)nn(-c4ccccc4)c3n2)CC1 | . | 23022 | . | . | .
Cc1noc(NS(=O)(=O)c2ccc(N/C=C\C(=O)c3ccncc3)cc2)c1C | . | . | . | . | .
COc1ccc(C2=Nn3c(C)nnc3SC2)cc1 | . | . | . | . | .
Cc1ccc(-c2cc(C(=O)Nc3c(C)n(C)n(-c4ccccc4)c3=O)[nH]n2)c(O)c1 | ? | 22384 | . | . | .
COc1ccc(CNC(=O)O[C@H]2CN(C(=O)OC(C)C)N(C(=O)OC(C)C)[C@@H]3CN(S(=O)(=O)c4ccc(C)cc4)C[C@]23O)cc1OC | . | . | . | . | .
Cc1ccc(-c2csc(N)n2)s1 | . | 20327 | . | . | .
Cc1nn(CC(=O)O)c(C)c1Cl | . | . | . | . | .
CO[C@H]1CC[C@@]2(C)[C@@H](CC[C@@H]3[C@@H]2CC[C@@]2(C)[C@H]3C[C@H](C(=O)N[C@@H](CCCN=C(N)N)C(=O)NCC(=O)N[C@@H](CC(=O)O)C(N)=O)O[C@]23CCCO3)C1 | . | . | . | . | .
C=C(C)C(C)(C#CCN1CCCC1)OC(C)=O (stereo not given) | . | 18876 | . | . | .
CCOc1oc(-c2ccc(OC)cc2)nc1C(F)(F)F | . | 16401 | . | . | .
CCN1C(=O)[C@H]2[C@@H](c3ccc(-c4ccc(OC)cc4)cc3)N[C@@](CC(C)C)(C(=O)OC)[C@H]2C1=O | . | . | . | . | .
CCOC(=O)CC(=O)Nc1ccccc1C(=O)O | . | . | . | . | .
Cc1cc(C(=O)Nc2nnc(C3CCCCC3)s2)cs1 | ? | 23418 | . | . | .
O=c1[nH]c(SCc2ccc(Cl)cc2)nc2c1CCC2 | . | . | ? | . | .
O=c1[nH]c2nc(Br)[nH]c(=O)c2[nH]1 | . | . | . | . | .
COc1ccccc1NC(=O)c1ccc(C(=O)Nc2ccccc2OC)nc1 | . | . | . | 53 | .
COc1ccccc1S(=O)(=O)Cc1ccc(C(=O)NCCN2CCCC2)o1 | . | 22371 | . | . | .
CCc1ccccc1NC(=O)CN1CCC(NC(=O)COC)CC1 | ? | 23013 | . | . | .
CC(=O)Nc1ccc(Oc2ccccc2)cc1 | . | . | . | . | .
Cc1ccc(SCC(=O)OCC(=O)N(C)CC(=O)Nc2ccccc2Cl)cc1 | . | ? | . | . | .
SMILES | BoNT-A LC inh2 | Autofluor counter | BoNT F protease | MazEF act | Anthrax LF inh2
O=C1CC(N2CCOCC2)C(=O)N1Cc1ccc(N2CCCC2=O)cc1 (stereo not given) | . | . | . | . | .
Cc1ccc(NC(=S)NC(NC(=O)c2ccco2)C(Cl)(Cl)Cl)cc1 (stereo not given) | . | . | . | . | .
O=C(COc1ccc2ccccc2c1Br)Nc1ncn[nH]1 | . | 21352 | . | . | .
Cn1c(SCc2ccccc2)nnc1-c1ccncc1 | ? | 24601 | . | . | .
CCOC(=O)c1c(Nc2ccccc2)sc(/C=C2\C=Nc3ccccc32)c1O | . | 17134 | . | . | .
Cn1ccnc1Sc1nc(Nc2cccc(Cl)c2)nc(N2CCOCC2)n1 | . | 22665 | . | . | .
Cc1nnc(SCC(=O)N2CC(=O)Nc3ccccc32)n1Cc1ccccc1 | . | . | . | . | .
COc1ccc(N(CC(=O)Nc2ccc(S(=O)(=O)N3CCCC3)cc2)S(C)(=O)=O)cc1OC | . | . | . | . | .
O=C(NCc1ccccc1)C12CC3CC(CC(Cl)(C3)C1)C2 | . | . | . | . | .
Cc1ccc(C)n1-c1ccc(C(=O)N2CCOCC2)cc1 | ? | 22385 | . | . | .

High-throughput results from PubChem.
